Screens: PubChem, National Center for Advancing Translational Sciences (NCATS)
Six1-Eya2 inh: Six1/Eya2 interaction inhibition. AlphaScreen GST-Six1/His-Eya2 binding, biochemical; stronger effect = lower value. activity change, % (concentration not given with the values). hit rate 0.56% among 360,000. Q15475+O00167; in the data active = activity change below about -65%; inconclusive = mostly about -30% to -63%
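Compounds are tested against tagged Six1 and Eya2 proteins bridged by glutathione donor and nickel acceptor beads; after a one-hour incubation at 37 °C without light, AlphaScreen emission is recorded.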
CtBP-E1A blk: blocks the CtBP interaction with E1A; AlphaScreen GST-E1A/His-CtBP binding, 1536-well; stronger effect = lower value; activity change, % (concentration not given with the values); hit rate 0.49% among 340,000; in the data active = activity change below about -65%; inconclusive = mostly about -30% to -63%
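In 5 uL wells, 23 nL compound meets equimolar GST-E1A and His-CtBP (5X stock 125 nM each) for 2 h, 37 °C. Beads (5X, 50 ug/mL) then 1 h, 37 °C, dark.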
Gal4-VP16 FLuc: Gal4-VP16 reporter inhibition counter-screen; Drosophila S2 Gal4-VP16 UAS-luciferase, luminescence, 20 h; Potency, µM (titrated, usually from 53.6 µM), for inactives: at the top dose activity, negative = inhibition, most hits filed as inhibitors; hit rate 3.5% among 310,000; AID 2546;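 also: Gal4-VP16 expression switched on by copper sulfate through the metallothionein promoter; potency is read from the fitted curve at half-maximal effect; nearly all actives have a fitted effect of over 50% in size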
PKM2 activator: increases activity of human pyruvate kinase M2. purified PKM2, Kinase-Glo ATP luminescence, activation; response scale: 0% is enzyme alone, no compound. Potency, µM (highest dose often 57.5 µM), for inactives: at the top dose activation, usual class: activators. hit rate 0.34% among 260,000. AID 1631; also: potency is read from the fitted curve at half-maximal effect; nearly all actives have a fitted effect of over 55% in size
Target sequence (P14618 whole entry, looked up): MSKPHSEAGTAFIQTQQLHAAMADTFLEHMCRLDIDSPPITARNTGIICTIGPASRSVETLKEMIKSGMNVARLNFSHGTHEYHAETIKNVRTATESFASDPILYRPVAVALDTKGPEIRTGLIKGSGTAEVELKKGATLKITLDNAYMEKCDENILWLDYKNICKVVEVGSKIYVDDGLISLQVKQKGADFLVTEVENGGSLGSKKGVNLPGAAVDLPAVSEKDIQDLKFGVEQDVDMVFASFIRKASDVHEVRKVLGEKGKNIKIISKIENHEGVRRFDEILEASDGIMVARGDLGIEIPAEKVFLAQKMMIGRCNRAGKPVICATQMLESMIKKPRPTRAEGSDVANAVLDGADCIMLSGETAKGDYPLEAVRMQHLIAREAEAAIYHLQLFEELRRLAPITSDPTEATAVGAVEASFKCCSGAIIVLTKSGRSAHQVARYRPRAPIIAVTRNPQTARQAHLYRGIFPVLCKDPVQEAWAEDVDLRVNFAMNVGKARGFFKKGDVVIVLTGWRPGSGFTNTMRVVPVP
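hPK-M2, >95% pure; 0.1 mM ADP / 0.5 mM PEP final; imidazole pH7.2 buffer w/ 7 mM MgCl2, 50 mM KCl; 1 h RT; Kinase-Glo lum. Intermediate enzyme activity for dual inhibitor/activator qHTS.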
RORg inh: blocks mouse ROR gamma transcriptional activity | Drosophila S2 Gal4-RORgamma UAS-luciferase reporter, 20 h | P51450 | AID 2551 | Potency, µM (titrated, usually from 53.6 µM), for the others: at the top dose activity change, negative = inhibition, most hits filed as inhibitors | hit rate 5.4% among 310,000; also: potency is read from the fitted curve at half-maximal effect; nearly all actives have a fitted effect of over 60% in size
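Luciferase reporter read in Schneider cells carrying Gal4-RORγ (mouse) and UAS-Photinus luciferase; cells given compound 1 h before 700 uM copper sulfate induction, then incubated 20 h at ambient temperature.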
An asterisk follows results filed as active; ? = inconclusive; nt = not tested or not shown; [ ] = remark or other dose. Most compounds without a hit are left out; they make up all but 5.6% or so of the library. Unless noted, calls follow the shape of the dose curve; as a rule, active = well fitted curve in the direction sought with a large enough effect; inconclusive = small, poorly fitted or top-dose-only effect, or another doubt; inactive = no such curve, though single readings can be large; an effect the other way counts as inactive or inconclusive. % is scaled to controls: 0 for no effect and ±100 for the full control effect.

SMILES	Six1-Eya2 inh	CtBP-E1A blk	Gal4-VP16 FLuc	PKM2 activator	RORg inh
O=C(N/N=C\C=C\c1ccc([N+](=O)[O-])o1)c1cccs1	-18.0	-8.3	11.2µM*	nt	7.94µM*
O=[N+]([O-])c1cc([N+](=O)[O-])c(Oc2cccc(Cl)c2Cl)cc1NN1CCCCC1	-7.0	2.4	7.0%	-2.3%	27.4%
CCN(CC(=O)Nc1cc(OC)ccc1OC)Cc1nc2ccccc2c(=O)[nH]1	-1.4	0.8	-7.4%	-2.5%	20µM*
CCOc1ccc(CCNC(=O)COC(=O)c2nc(Cl)ccc2Cl)cc1OCC	-8.5	1.3	nt	nt	nt
COc1ccc(S(=O)(=O)N2CCOC23CCN(S(C)(=O)=O)CC3)cc1	4.8	6.4	nt	nt	nt
Cc1cccc2nc(-c3cccnc3)c(Nc3ccccc3)n12	-1.9	0.5	1.2%	2.6%	2.2%
COC(=O)c1ccc(/C=N/NC(=O)C(=O)NCC2CCCO2)cc1 (stereo not drawn)	-3.2	1.9	-0.1%	-6.5%	26.6%
S=C(NCCOCCOCCNC(=S)Nc1ccccc1)Nc1ccccc1	7.2	1.0	?	-11.2%	5.01µM*
CC(C)Cn1c(/C=C/c2ccccc2)nc2ccccc21	34.9	21.0	11.2µM*	8.7%	11.2µM*
Cc1ccc(/C=N/Nc2nc(N3CCCCC3)nc(N3CCCCC3)n2)o1	-6.5	0.0	?	7.3%	8.91µM*
O=C(Nc1ccc(Cl)cc1)c1ccc(OCC2CCCO2)cc1 (stereo not drawn)	0.0	6.1	-0.3%	3.6%	9.9%
COc1ccccc1C(=O)Nc1nnc(SCC(=O)NCc2ccco2)s1	1.0	0.1	?	-4.3%	?
CCOC(=O)c1c(-c2ccc(C)o2)csc1NC(=S)NC(=O)c1ccccc1Br	-15.4	-15.3	10µM*	3.16µM*	7.94µM*
Cc1ccccc1-c1ccc2ncnc(N(C)C)c2c1	nt	nt	-18.1%	nt	?
O=C(Nc1ccc(Cl)cc1)Nc1ccccn1	2.4	10.0	-1.0%	0.2%[11.5 µM]	36.5%
CCn1cc(C(=O)Nc2ccccc2C(=O)OC)c(=O)c2ccc(C)nc21	nt	nt	-21.9%	-2.5%	-16.0%
CCCCNC(=O)CCC(=O)Nc1ncc(-c2ccc(C)cc2)n1C	-2.8	-1.3	3.98µM*	0.4%	2µM*
COc1ccc(C2=Nn3c(nnc3-c3ccc(OC)cc3OC)SC2)cc1	nt	nt	-9.1%	nt	?
Cc1[nH]c(=S)c(C#N)c(C)c1Cc1ccccc1	5.4	1.7	8.91µM*	18.0%	3.55µM*
CCOC(=O)C1(CC2CCCCO2)CCN(Cc2nccn2-c2cccc(C)c2)CC1 (stereo not drawn)	0.2	nt	12.6µM*	-0.3%	4.47µM*
CN(C)/C=N/S(=O)(=O)c1ccc(Cl)c(Cl)c1	2.5	4.7	2.9%	-25.8%	3.8%
COc1ccc(-c2csc(NC(=S)NC(=O)/C=C/c3ccco3)n2)cc1OC	-29.1	-6.9	14.1µM*	?	7.94µM*
CCOc1c(Cl)cc(CNCC(O)c2ccccc2)cc1OC (stereo not drawn)	2.5	-17.6	?	-0.9%	7.08µM*
Cc1ccc(C)c(OCc2cc(C(=O)N3CCc4sccc4C3)no2)c1	4.1	-3.1	?	-0.8%	2µM*
O=C(COc1ccc(Cl)cc1)NN=C1CCCCCCC1	-1.8	5.9	-15.4%	-3.8%	8.91µM*
SMILES	Six1-Eya2 inh	CtBP-E1A blk	Gal4-VP16 FLuc	PKM2 activator	RORg inh
Cc1nn2c(nc1=O)NNC2(C)C(C)(C)C (stereo not drawn)	-21.4	-25.2	-13.8%	-4.0%	11.2µM*
O=C(N/N=C/c1sc(N2CCOCC2)nc1-c1ccccc1)c1ccccc1Cl	-7.9	nt	-7.0%	13.8%	0.0%
CCC/C=N/NC(=O)c1cc(Br)ccc1O	-12.1	-10.8	?	-4.2%	11.2µM*
O=C(CCc1nc2ccccc2c(=O)[nH]1)N1CCN(S(=O)(=O)c2ccc(F)cc2)CC1	5.4	-3.8	nt	nt	nt
S=C(NCc1ccccc1)Nc1cccc(Cl)c1	0.5	-3.5	12.6µM*	-11.8%	5.62µM*
CC(C)CC(=O)NS(=O)(=O)c1ccc(NS(C)(=O)=O)cc1	4.7	nt	-1.4%	-1.7%	1.8%
O=C(CSc1nc2nn(-c3ccccc3)c(=O)c-2c2n1CCCCC2)c1ccc(O)c(O)c1	-25.3	-4.6	nt	nt	nt
CCC1C(=O)N=C(SCC(=O)Nc2ccc(C)cc2)N(c2ccccc2)C1=O (stereo not drawn)	7.6	8.8	0.4%	nt	?
N#Cc1cccc(-c2nccc(NCc3cccnc3)n2)c1	nt	nt	-20.6%	nt	?
CC(=O)OCC1O[C@@H](O[C@@H]2C[C@H]3C(C)(C)[C@H](OC(C)=O)CC[C@]3(C)[C@H]3CC[C@]45C[C@]4(CC[C@H]5[C@@H](C)C[C@@H](O)[C@H](O)C(C)(C)O)[C@@]32C)[C@H](O)[C@@H](O)[C@@H]1O (stereo partly drawn)	nt	nt	3.16µM*	-17.0%	0.891µM*
CCCc1nc2ccccc2n1C(=S)SC	-13.8	-8.3	?	-0.1%	11.2µM*
CCOC(=O)N=Nc1c2ccccc2c2nc3no[nH]c3nc12	-2.2	-3.9	3.98µM*	nt	0.355µM*
COc1ccccc1-c1cc(C(F)(F)F)nc(S(C)(=O)=O)n1	20.0	58.8	7.08µM*	-6.4%	3.98µM*
Cn1c(=O)c(C#N)c(-c2ccc(F)cc2)c2cc(C(=O)c3cc(Cl)cc(Cl)c3O)cnc21	-5.3	?	17.8µM*	2.6%	-72.5%
Cc1ccc(N=Nc2ccc(O)c3ncccc23)cc1	?	-22.8	nt	0.8%	0.0562µM*
